PubChem BioAssay (NCI)
Compounds without any hit were thinned out: in the full panel of roughly 83,000, 20% have a hit.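 Step 1: grow cells in 96-well plates. Step 2: add test compound at a single concentration. Step 3: incubate 48 h. Step 4: record percent growth.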 Active and inactive are the calls of the source. Rule for the calls: active = growth percent below 10; inactive = the rest.

system: U251 CNS; test: NCI-60 one-dose screen, 48 h (100 = growth as untreated, 0 = no growth, -100 = all killed); conditions: 10 µM unless noted

Row | SMILES | growth
1 | CCC(Br)(CC)C(=O)c1ccc(OCC(=O)O)c(Cl)c1Cl | 106% (inactive)
2 | Oc1c(CNCCNCc2cc(Cl)cc(Cc3ccccc3)c2O)cc(Cl)cc1Cc1ccccc1 | 17% (inactive)
3 | CCc1ccc(-c2ccc(COc3ccc(CC4SC(=O)NC4=O)cc3)cc2)cc1 (configuration not stated) | 72.8% (inactive)
4 | Cn1cc(-c2noc(-c3cn(C)c4ncc(F)cc34)n2)c2ccccc21 | 30.8% (inactive)
5 | Clc1ccc2nc(-c3ccc(-c4ccc(/C=N/NC5=NCCN5)cc4)s3)cn2c1 | 97.5% (inactive)
6 | CC(C)CCSc1nc(N)nc2nc[nH]c12 | 100% (inactive)

system: PC-3 prostate; test: as above; conditions: 10 µM unless noted

Row | SMILES | growth
7 | O=C(COc1cccc(/C=C2\Oc3ccccc3C2=O)c1)c1ccc([N+](=O)[O-])cc1 | 86.6% (inactive)
8 | CC[C@]12C=CCN3CC[C@@]4(c5ccc(OC)cc5N(C)[C@H]4[C@@](O)(C(=O)OC)[C@@H]1OC(=O)CCC(=O)N[C@H](Cc1c[nH]c4ccccc14)C(=O)OC)[C@@H]32 | -15.8% [100 µM] (active)
9 | C=C(C)[C@@H]1CC[C@]2(C(N)=O)CC[C@]3(C)[C@H](CC[C@@H]4[C@@]5(C)C/C(=C/c6cccnc6)[C@H](O)C(C)(C)[C@@H]5CC[C@]43C)[C@@H]12 | 21.1% [100 µM] (inactive)
10 | CSc1nc2sc3cc(Cl)c(Cl)cc3n2c(=N)c1C#N | 97.6% (inactive)
11 | COc1ccc(/C=C2\N=C(Nc3ccccc3)N(NC(=O)c3ccccn3)C2=O)cc1 | 101% (inactive)
12 | O=C(NCCCNC(=O)OCc1ccc2cccc(O)c2n1)OCc1ccc2cccc(O)c2n1 | 56.6% (inactive)
